According to article PMC4053984, “DNA binding specificities of the long zinc-finger recombination protein PRDM9”:

Target: PRDM9Cst (Mus musculus (CAST/EiJ))
Test: competition EMSA; competition against biotin-labeled 75-bp Hlx1 B6 oligo; 10 mM Tris pH 7.5, 50 mM KCl, 1 mM DTT, 50 ng/ul poly(dI/dC), 0.05% NP-40, crude E. coli extract 3 ul in 20 ul; 1 h with unlabeled competitor, then 4 h with biotin-labeled 75-bp Hlx1; temperature not stated; high values mean tight binding
Conditions: tags: N-terminal His tag (pBAD/HisB); dsDNA, one strand shown

Sequence of PRDM9Cst (Mus musculus (CAST/EiJ)) (chain, as listed by the source): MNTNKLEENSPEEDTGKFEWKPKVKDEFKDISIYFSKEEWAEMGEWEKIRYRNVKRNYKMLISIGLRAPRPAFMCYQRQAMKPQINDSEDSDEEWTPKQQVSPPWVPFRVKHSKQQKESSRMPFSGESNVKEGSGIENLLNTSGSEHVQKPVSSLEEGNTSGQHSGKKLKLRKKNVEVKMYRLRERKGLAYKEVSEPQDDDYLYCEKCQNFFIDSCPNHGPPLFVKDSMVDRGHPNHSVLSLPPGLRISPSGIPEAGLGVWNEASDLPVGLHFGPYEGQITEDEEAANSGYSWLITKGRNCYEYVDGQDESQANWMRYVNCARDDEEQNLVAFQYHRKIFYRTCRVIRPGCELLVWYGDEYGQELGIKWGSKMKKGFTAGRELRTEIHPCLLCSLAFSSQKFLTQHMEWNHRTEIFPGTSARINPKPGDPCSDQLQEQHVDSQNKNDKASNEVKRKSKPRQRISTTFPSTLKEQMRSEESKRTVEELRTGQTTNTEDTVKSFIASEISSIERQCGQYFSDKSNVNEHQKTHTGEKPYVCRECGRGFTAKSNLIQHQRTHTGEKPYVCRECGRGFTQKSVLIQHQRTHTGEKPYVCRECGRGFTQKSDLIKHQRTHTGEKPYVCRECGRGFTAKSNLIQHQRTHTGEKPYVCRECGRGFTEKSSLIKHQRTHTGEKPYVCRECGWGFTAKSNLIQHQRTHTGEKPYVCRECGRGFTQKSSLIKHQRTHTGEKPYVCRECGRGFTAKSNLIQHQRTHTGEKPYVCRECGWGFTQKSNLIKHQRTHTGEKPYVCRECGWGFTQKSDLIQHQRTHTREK

| Sequence | binding signal |
| --- | --- |
| ATAGTGTGCAGACTTGGACCCTGCCCTTTCTTT | 0 Bmut (0 = wild type, -1 = scrambled) |
| ATAGTGTGCAGACTTGGACCCTTCCCTTTCTTT | -0.3 Bmut (0 = wild type, -1 = scrambled) |
| ATTGTGTGCAGACTTGGACCCTGCCCTTTCTTT | -0.1 Bmut (0 = wild type, -1 = scrambled) |
| ATAGTGTGCAGAATTGGACCCTGCCCTTTCTTT | -0.1 Bmut (0 = wild type, -1 = scrambled) |
| ATAGTGTGCAGACTTGGACACTGCCCTTTCTTT | -0 Bmut (0 = wild type, -1 = scrambled) |
| GTAGTGTGCAGACTTGGACCCTGCCCTTTCTTT | 0 Bmut (0 = wild type, -1 = scrambled) |
| ATAGTGTGCAGACTTGGACCCTGCCCTTGCTTT | -0 Bmut (0 = wild type, -1 = scrambled) |
| ATAGTGTGCAGACTTGGACCCTGGCCTTTCTTT | 0.03 Bmut (0 = wild type, -1 = scrambled) |
| ATAGTGTGCAGACTTGGACCCTGCCCTTTCTAT | 0.15 Bmut (0 = wild type, -1 = scrambled) |
| ATAGTGGGCAGACTTGGACCCTGCCCTTTCTTT | -0.7 Bmut (0 = wild type, -1 = scrambled) |
| ATAGTGTGCAGACTTGGACTCTGCCCTTTCTTT | 0.01 Bmut (0 = wild type, -1 = scrambled) |
| ATAGTGTGCAGACTTGGACCCTGCCTTTTCTTT | 0.15 Bmut (0 = wild type, -1 = scrambled) |
| ATAGTGTGCAGACTTGGACCCTGCCCTGTCTTT | 0.01 Bmut (0 = wild type, -1 = scrambled) |
| ATAGTGTGCTGACTTGGACCCTGCCCTTTCTTT | -0.4 Bmut (0 = wild type, -1 = scrambled) |
| ATAGTGTGCAGACTTGGACGCTGCCCTTTCTTT | -0.1 Bmut (0 = wild type, -1 = scrambled) |
| ATAGTGTGCAGACTTGGACCCTGCCCTTTATTT | 0.05 Bmut (0 = wild type, -1 = scrambled) |

| Sequence | binding signal |
| --- | --- |
| ACAGTGTGCAGACTTGGACCCTGCCCTTTCTTT | -0.1 Bmut (0 = wild type, -1 = scrambled) |
| ATAGTGTGCAGACTTGGACCCTGCCCATTCTTT | 0.09 Bmut (0 = wild type, -1 = scrambled) |
| ATAGTGTGCAGACTTGGAACCTGCCCTTTCTTT | -0.1 Bmut (0 = wild type, -1 = scrambled) |
| ATAGTGTGCAGACTTTGACCCTGCCCTTTCTTT | 0 Bmut (0 = wild type, -1 = scrambled) |
| ATAGTGTGCAGACTTGGACCCTCCCCTTTCTTT | -0.1 Bmut (0 = wild type, -1 = scrambled) |
| AGAGTGTGCAGACTTGGACCCTGCCCTTTCTTT | -0.8 Bmut (0 = wild type, -1 = scrambled) |
| ATAGTGTGCAGACTTGGACCCTGCCCTCTCTTT | -0.1 Bmut (0 = wild type, -1 = scrambled) |
| ATAGTGTACAGACTTGGACCCTGCCCTTTCTTT | 0.1 Bmut (0 = wild type, -1 = scrambled) |
| ATAGTGTGCAGACTTGGACCCTGCACTTTCTTT | -0.1 Bmut (0 = wild type, -1 = scrambled) |
| ATAGTGTGCAGACTTGGACCCTGCCCTTACTTT | -0.1 Bmut (0 = wild type, -1 = scrambled) |
| ATAGTATGCAGACTTGGACCCTGCCCTTTCTTT | 0 Bmut (0 = wild type, -1 = scrambled) |
| ATAGTGTGCACACTTGGACCCTGCCCTTTCTTT | -0.2 Bmut (0 = wild type, -1 = scrambled) |
| ATAGTGTGCAGACTTGGACCCTGCCCTTTCTCT | 0.13 Bmut (0 = wild type, -1 = scrambled) |
| ATAGTGTGCAGACTTGGACCCTGCCCTATCTTT | 0.13 Bmut (0 = wild type, -1 = scrambled) |
| ATAGTGTGCAGACTTGGACCTTGCCCTTTCTTT | 0.06 Bmut (0 = wild type, -1 = scrambled) |
